Source: PubChem (several laboratories)
Jurkat NFkB inh = inhibitors of induced NF-kB luciferase reporter, primary screen, TCR NF-kB activation inhibitor project, cell-based, luminescence, uHTS; Jurkat, PMA/ionomycin-induced NF-kB luciferase reporter; AID 435003, 2010; hit rate 0.53% among 330,000; inhibition, % at 4 µM; in the data active means inhibition above about 50%
esBAF inh = Bmi1 luciferase reporter increase in mESCs, primary screen, esBAF inhibitor project, mouse ES cells, Bmi1 luciferase knock-in, single point; 24 h; 100% = twice the neutral-well signal; reporter increase, % at 12.5 µM; hit rate 2% among 350,000; AID 602393, 2012; in the data active means activation above about 40%; inconclusive means no clear call, values can overlap the other calls;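 further: a rise in the Bmi1 reporter signal indicates esBAF inhibition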
SMARCA2 activ = SMARCA2 (BRM) function activators, primary screen, cell-based, luminescence, high throughput; hit rate 1% among 370,000; MG213 cells, MMTV-luciferase reporter, dexamethasone, overnight; AID 652017, 2013; activation, % at 9.1 µM; in the data active means activation above about 7.8%
697 NFkB inh = inhibitors of PMA/ionomycin-induced NF-kB reporter, 697 cells, primary screen, B-cell NF-kB inhibitor project, cell-based, luminescence, uHTS | 697 B-cell NF-kB luciferase reporter, 16 h | AID 435022, 2010 | inhibition, % at 4 µM | hit rate 0.33% among 330,000; in the data active means inhibition above about 35%
Gli-Sufu block = Gli-Sufu pathway antagonists, primary screen, luciferase luminescence, Sufu-KO-LIGHT cells, uHTS. Sufu-KO-LIGHT fibroblasts, Gli luciferase reporter luminescence. inhibition, % at 5 µM. hit rate 0.74% among 340,000. AID 588413, 2011;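 active means inhibition above about 55%, limit read from the data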
SMARCA2 conf = SMARCA2 (BRM) function activators, confirmation, cell-based, luminescence, triplicate. shares compounds with SMARCA2 activ. MG213 cells, MMTV-luciferase with dexamethasone, overnight; MG213 cells expressing E1A, Rb sequestered; DMSO wells 0%, reference activator 100%. activation, % at 9.1 µM. hit rate 30% among 3,500;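 active means activation above its plate's cutoff, the mean activation of tested wells plus 3 SD, cut at about 7.9% in these data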
VP16 Luc act = GAL4-VP16 luciferase reporter activation, counter-screen for SMARCA2 (BRM) activator project, cell-based, pG5luc, luminescence, high throughput; shares compounds with SMARCA2 activ; HEK293 GAL4-VP16 pG5luc reporter; scaled: DMSO wells 0%, SAHA wells 100%; hit rate 41% among 3,500; activation, % at 9.1 µM;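 active means activation above the solvent-only control well mean plus 3 SD, averaged across control plates, cut at about 5.2% in these data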
A number is an active result; n = inactive; u = inconclusive; x = no result given. Rows were chosen to be rich in hits. Some 3.3% of all compounds tested hit in one or more screens of this group.

SMILES | Jurkat NFkB inh | esBAF inh | SMARCA2 activ | 697 NFkB inh | Gli-Sufu block | SMARCA2 conf | VP16 Luc act
COc1ccccc1NC(=O)c1ccc(COc2ccccc2OC)o1 | n | n | n | n | n | x | x
CCCCOc1ccc(C(=O)NCCc2ccccc2)cc1 | n | n | 8.4 | n | n | n | 13
Cc1ccc(NC(=O)CSc2nnc(-c3ccncc3)o2)cc1 | n | n | n | n | n | x | x
C=C(C)C1CC=C(C)/C(=N/NC(=O)COc2ccccc2Cl)C1 (configuration not stated) | n | x | n | n | n | x | x
COCCn1c(SCc2nc3ccccc3c(=O)[nH]2)nc2ccccc2c1=O | n | n | n | n | n | x | x
COc1cc(OC)c(OC)cc1CNCCNC(=O)c1ccco1 | n | n | 9.2 | n | n | n | n
COc1ccc(OCc2cccc(C(=O)Nc3ccc(CN4CCCCC4)cc3)c2)cc1 | n | x | 9.9 | n | n | 9.4 | 14
CC1CCc2sc(C(=O)NC(C)C3CCCO3)cc2C1 (configuration not stated) | n | x | n | n | n | x | x
O=C(C[C@H]1C=C[C@@H](NC(=O)CN2CCOCC2)[C@@H](CO)O1)NC1CCCCC1 | x | n | x | x | x | x | x
N#Cc1c(N2CCCCC2)nc(N)c2c(N)nc3c(c12)CC(CCl)O3 (configuration not stated) | n | x | n | n | n | x | x
O=C(NCC[C@H]1CC[C@H](NC(=O)Nc2cc(F)ccc2F)[C@@H](CO)O1)Nc1ccc(Cl)cc1 | x | n | x | x | x | x | x
O=C(NC1CCCCC1)N[C@@H]1CC[C@@H](CCNS(=O)(=O)c2ccc(F)cc2)O[C@@H]1CO | x | n | x | x | x | x | x
CCC(=O)N1CCc2cc(OC)c(OC)cc2C1COc1ccc(C(=O)OC)cc1 (configuration not stated) | n | n | n | n | n | x | x
CC(C)CCN(C(=O)c1ccccn1)c1c(N)n(Cc2ccccc2)c(=O)[nH]c1=O | n | n | 8.3 | n | n | n | n
COCCNc1c(-c2cc3ccc(C)c(C)c3[nH]c2=O)nc2ccccn12 | n | x | 10.1 | n | n | 17.9 | 6.4
COc1ccc(/C=N\NC(=O)C2CCCC2)cc1Br | n | n | 9.0 | n | n | n | n
CCOC(=O)C1=C(C)N=c2s/c(=C\c3ccc(O)c([N+](=O)[O-])c3)c(=O)n2C1c1ccccc1OC (configuration not stated) | n | n | n | n | n | x | x
CC1(C(=O)Nc2nc3ccccc3s2)CC1(Br)Br (configuration not stated) | x | u | 9.0 | x | n | n | 5.2
CCCCOC(=O)Nc1ccc(N2CCOCC2)cc1 | n | u | 10.5 | n | n | 9.8 | 5.7
COc1ccc(-c2nc(-c3ccc(NC(=O)c4ccncc4)cc3)no2)cc1OC | n | n | x | n | n | x | x
O=C(NC(=S)Nc1ccccn1)c1cccc([N+](=O)[O-])c1 | n | x | 8.8 | n | n | n | 7.5
Oc1ccccc1-c1nnc(-c2ccc(C(F)(F)F)cc2)o1 | n | u | 9.9 | n | n | n | 6.9
C[C@H]1CN([C@@H](C)CO)S(=O)(=O)c2ccc(-c3ccccc3)cc2O[C@@H]1CN(C)C(=O)c1ccccc1F | x | n | x | x | x | x | x
COCCCNC(=S)Nc1cc(C)c(C)cc1C | n | n | 8.6 | n | n | n | n
Cc1ccc2c(Cl)cc(Cl)c(O)c2n1 | x | n | 10.3 | x | 59.5 | n | 11.2
SMILES | Jurkat NFkB inh | esBAF inh | SMARCA2 activ | 697 NFkB inh | Gli-Sufu block | SMARCA2 conf | VP16 Luc act
CC1=C/C(=N\NC(=S)Nc2cccnc2)CC(C)(C)C1 | x | n | 8.1 | x | n | n | 21
C[C@@H]1CN([C@H](C)CO)C(=O)c2cc(NC(=O)Cc3cn(C)c4ccccc34)ccc2O[C@H]1CN(C)C(=O)Nc1ccc(F)cc1 | x | n | x | x | x | x | x
COc1cccc(C(=O)Nc2ccc3c(c2)C(=O)c2ccccc2C3=O)c1 | n | x | 12 | n | n | n | 12
COC(=O)Cc1[nH]n(-c2ccccc2)c(=O)c1C(C)=Nc1ccccc1 | n | n | n | n | n | x | x
CCOC(=O)c1cnc2c(-c3ccccc3)c(C)nn2c1N | n | n | n | n | n | x | x
O=C(NC1CCCCCCC1)c1ccc(F)cc1 | n | n | 12 | n | n | 12 | 7.5
CCc1nc2ccccc2nc1N1CCN(S(=O)(=O)c2ccc(Cl)cc2)CC1 | n | n | 9.4 | n | n | n | n
COc1cc2ccccc2cc1C(=O)Nc1ccc(N2CCN(C)CC2)cc1 | n | n | 19 | n | n | 9.7 | 8.8
CO[C@H]1CN(C)C(=O)c2ccc(NC(=O)C3CCCCC3)cc2OC[C@@H](C)N(C)C[C@@H]1C | x | n | x | x | x | x | x
CCNC(=O)NC(=O)C(C)Sc1nc2cc(C(=O)OC)ccc2c(=O)n1-c1ccccc1 (configuration not stated) | n | n | 9.4 | n | n | n | n
Nn1c(COc2ccccc2)nc2ccccc2c1=O | n | n | n | n | n | x | x
COc1ccccc1NC(=O)N1CC[C@H]2[C@@H]1c1cc(-c3ccccc3)ccc1N(C)[C@H]2CO | x | n | x | x | x | x | x
COc1ccc(-c2nnc(-c3ccccc3)o2)cc1OC | n | u | 8.4 | n | n | n | 12
CC(=O)c1cccc(OCc2cc(C(=O)N(C)C(C)c3ccccn3)no2)c1 (configuration not stated) | n | n | n | n | n | x | x
COc1ccc(C(=O)NC2CC2)cc1OC1CCN(Cc2cc(C)c(C)cc2C)CC1 | n | n | 9.1 | n | n | n | n
O=C(Nc1ccc2c(c1)OCO2)C(=O)c1c[nH]c2ccccc12 | n | n | 9.2 | n | n | n | 7.7
O=C(N/N=C/c1ccccc1F)c1csc2c1CCCC2 | n | x | 12 | n | n | 8.6 | 10
O=C(Nc1ccccc1)Nc1ccc2ncoc2c1 | n | x | 13 | n | n | n | 7.3
Cc1ccc(C(=O)Nc2nc(-c3ccccn3)cs2)s1 | n | n | n | n | n | x | x
Cc1[nH]c(=S)[nH]c(=O)c1Cc1ccccc1 | n | n | 16.0 | n | n | n | n
CC(C)Cn1cnc2c(SCc3ccccc3F)nc(N)nc21 | x | x | n | x | n | x | x
NC(=O)c1cccnc1Nc1cccc([N+](=O)[O-])c1 | n | x | 12.6 | n | n | 7.8 | 8.6
CN(C)c1cccc(C(=O)Nc2cccc(S(=O)(=O)NC3=NCCC3)c2)c1 | n | 55 | 8.3 | n | n | 15 | 5.3
Cn1c(=O)n(CCOc2ccc(Cl)cc2Cl)c2ccccc21 | n | x | n | n | n | x | x
Cc1ccccc1C1NS(=O)(=O)N=C1N (configuration not stated) | n | n | 8.0 | n | n | n | n
CC1(CCCN2C(=O)c3ccccc3C2=O)OCCO1 | n | x | 10 | n | n | n | n
CCCOc1ccc(N2C(=O)CC(SCCN)C2=O)cc1 (configuration not stated) | n | n | 10 | n | n | 7.9 | 6.6
